Screening results as filed in PubChem.
Compounds with a hit are over-represented: about 1.7% of the library has one in this group of screens.
aDG glyco up: activators of alpha-DG glycosylation, primary screen, uHTS, Pro5-aDG cells, AlphaScreen | hit rate 0.22% among 360,000 | activation, % at 10 µM | alpha-DG glycosylation AlphaScreen (IIH6); 0% Pro5, 100% B10-LARGE cell signal;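 active means activation of at least 8% versus controls, or a plate z-score of at least 8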;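 further: Pro5 are CHO cells carrying HIG-tagged alpha-DG that lacks glycosylation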
ARNT TACC3 PPI: disruptors of ARNT/TACC3 protein interaction, primary screen, biochemical, AlphaScreen, single concentration | AlphaScreen His-ARNT PAS-B/GST-TACC3 binding, luminescence; TACC3 fragment carries E629A point mutation | inhibition, % at 9.99 µM | hit rate 0.66% among 390,000 | AID 623870, 2012;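 active means mean inhibition of replicates at least 50% and at least half of replicates each reaching 50%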;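 further: 0% = complete ARNT plus TACC3 wells and 100% = ARNT alone without TACC3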
Vif imaging: HIV Vif self-association inhibitors, primary screen, imaging, HEK293T, single point. HEK293T cells, Vif self-association by quenched fluorescence, 24 h. inhibition, % at 7.49 µM. hit rate 0.35% among 340,000. AID 602346, 2012; in the data active means inhibition above about 50%, passing the limit was not always enough
Cardio protect: cardioprotection against H2O2-induced cell death, primary screen, uHTS, H9c2 cells, ATPLite luminescence | H9c2 cardiomyocytes, H2O2 injury protection, 2 h | protection from H2O2 cell death, % at 20 µM | hit rate 0.63% among 360,000;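 active means compounds giving at least 50% protection of heart cells from peroxide-induced death in the single-dose screen, raw or plate-pattern-corrected value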;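 further: 0% = DMSO wells with peroxide and 100% = DMSO wells without peroxide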
Glyco luc inh: increase of ERlucT glycosylation luciferase signal, primary screen, N-linked glycosylation inhibitor project, D54 ERlucT cells, luminescence, set 2; hit rate 0.23% among 360,000; D54 ERlucT glycosylation luciferase reporter, 24 h; percent of 100 nM tunicamycin response; reporter increase, % at 12.5 µM;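 active means mean luciferase reporter signal, scaled so untreated is 0 and the glycosylation-blocking control 100, at or above a set limit in every replicate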;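 further: luciferase carries N-glycosylation sites so blocking glycosylation raises the light; 0% = median of neutral control wells and 100% = median of 100 nM tunicamycin wells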
The depositor's hits bear a star.

`Cc1ccc2c(c1)c1ccc3c(c1n2C)C(=O)C=CC3=O` gave aDG glyco up -0.2, ARNT TACC3 PPI -1.5, Vif imaging 2.6, Cardio protect -16.0 and Glyco luc inh 30.6*.
Screening c1ccc2c(c1)nc(N1CCOCC1)c1nncn12 returned aDG glyco up 0.0, ARNT TACC3 PPI -5.5, Vif imaging -4.5, Cardio protect 2.6 and Glyco luc inh 3.1.
`COc1ccc(NC(=S)NCCCn2ccnc2)cc1` gave aDG glyco up -0.2, ARNT TACC3 PPI active, Cardio protect -1.3 and Glyco luc inh 1.6.
O=C(C[C@@H]1CC[C@@H]2[C@H](COC[C@H](O)CN2Cc2cc(F)ccc2F)O1)N[C@@H]1CCN(Cc2ccccc2)C1 was read as ARNT TACC3 PPI 1.9.
Cc1c(O)ccc(NS(=O)(=O)c2ccccc2)c1C was read as aDG glyco up 0.2, ARNT TACC3 PPI -3.8, Vif imaging -2.4, Cardio protect -4.6 and Glyco luc inh 0.9.
For O=C(CSc1nc(-c2ccccc2)c(-c2ccccc2)[nH]1)N1CCN(S(=O)(=O)c2ccccc2)CC1 the results were aDG glyco up -0.1, ARNT TACC3 PPI -1.6, Vif imaging -9.1, Cardio protect 4.8 and Glyco luc inh 1.3.
O=c1[nH]c(CSc2ncnc3sc(-c4ccccc4)cc23)nc2ccccc12 was read as aDG glyco up 0.1, ARNT TACC3 PPI -4.6, Vif imaging -1.4, Cardio protect 12.8 and Glyco luc inh 32.6*.
`O=c1[nH]c2c(c3c1CCCC3)CCCC2` gave aDG glyco up 0.1, ARNT TACC3 PPI 0.7, Vif imaging -2.2, Cardio protect 74.4* and Glyco luc inh 2.6.
Screening O=C(NCc1ccncc1)[C@H]1N[C@H]2c3ccc(/C=C/c4ccccc4)c(=O)n3C[C@H]2[C@@H]1CO returned ARNT TACC3 PPI 0.1.
Screening O=C(CCc1ccccc1)NCC(=O)N/N=C/c1ccc(O)cc1O returned aDG glyco up 0.0, ARNT TACC3 PPI 35.0, Vif imaging 11.3, Cardio protect 53.1* and Glyco luc inh 2.6.
`COc1cccc(NC(=S)N2CCn3c(nc4ccccc43)C2)c1` gave aDG glyco up 0.7, ARNT TACC3 PPI -1.1, Vif imaging 12.7, Cardio protect 1.0 and Glyco luc inh -0.5.
For O=C(NC1C=CS(=O)(=O)C1)c1sc2ccccc2c1Cl (stereo not given) the results were aDG glyco up 0.1, ARNT TACC3 PPI -5.5, Vif imaging 18.2, Cardio protect -5.8 and Glyco luc inh 31.6*.
`C=CC[C@@H](CC(=O)N[C@H](CO)Cc1ccccc1)C(=O)N[C@@H](COC(=O)[C@@H](CC=C)CC(=O)OC(C)(C)C)Cc1ccccc1` gave aDG glyco up 0.3, ARNT TACC3 PPI -4.9, Cardio protect 62.8* and Glyco luc inh -3.5.
`Cc1ccc(-c2nc3ncccc3o2)cc1NC(=O)c1ccc2c(c1)OCO2` gave aDG glyco up -0.1, ARNT TACC3 PPI 4.7, Vif imaging 51.0*, Cardio protect -0.5 and Glyco luc inh -0.2.
Screening Cc1cnc(NC(=O)c2cc3c(C)nn(-c4ccccc4)c3s2)s1 returned aDG glyco up -0.2, ARNT TACC3 PPI 6.0, Vif imaging 52.8*, Cardio protect 11.8 and Glyco luc inh 0.2.
`Cc1ncc(CO)c(/C=N/NC(=O)c2ccoc2C)c1O` gave aDG glyco up 0.5, Vif imaging -3.9, Cardio protect 44.0 and Glyco luc inh 1.6.
CCOC(=O)c1cnn(-c2ccccc2)c1NC(=O)c1ccccc1C was read as aDG glyco up 0.0, ARNT TACC3 PPI -3.6, Vif imaging 53.9*, Cardio protect -1.8 and Glyco luc inh 2.0.
For C[C@@H]1CN([C@@H](C)CO)C(=O)Cc2cc(NS(=O)(=O)c3ccc(Cl)cc3)ccc2O[C@@H]1CN(C)Cc1ccncc1 the results were ARNT TACC3 PPI -3.6.
COc1cccc(S(=O)(=O)N(C)C[C@@H]2Oc3cc(C4=CCCC4)ccc3S(=O)(=O)N([C@@H](C)CO)C[C@@H]2C)c1 was read as ARNT TACC3 PPI 10.5.
C[C@@H]1CN([C@H](C)CO)S(=O)(=O)c2ccc(C#Cc3ccccc3)cc2O[C@H]1CN(C)C was read as ARNT TACC3 PPI 7.2.
COc1ccccc1-c1ccc([C@@H]2[C@@H](CO)N(C(=O)CN(C)C)[C@H]2C#N)cc1 was read as ARNT TACC3 PPI 0.3.
COc1ccc(-c2ccc([C@@H]3[C@H](C#N)N(C(=O)C4CCCC4)[C@H]3CO)cc2)cc1 was read as ARNT TACC3 PPI -4.5.
For CCC(=O)N1C[C@@H](O)COC[C@@H]2O[C@@H](CC(=O)NC)CC[C@H]21 the results were ARNT TACC3 PPI -7.3.
`Cc1ccccc1C(=O)Oc1cccc(Nc2ncnc3ccccc23)c1` gave aDG glyco up 6.3*, ARNT TACC3 PPI 1.0, Cardio protect -23.2 and Glyco luc inh -1.1.
`COC(=O)C[C@@H]1CC[C@@H](NC(=O)Nc2ccc(C(F)(F)F)cc2)[C@@H](CO)O1` gave ARNT TACC3 PPI -16.6.
Brc1ccc(-c2nn3c(-c4ccco4)nnc3s2)o1 was read as aDG glyco up 0.0, ARNT TACC3 PPI -21.1, Vif imaging -1.5, Cardio protect 93.8* and Glyco luc inh 1.5.
Screening COc1ccccc1-c1cc(NC=O)c2ncc(-c3cccc(C(C)=O)c3)n2c1 returned aDG glyco up -0.4, Cardio protect 60.0* and Glyco luc inh inconclusive.
For C[C@@H]1CN([C@H](C)CO)S(=O)(=O)c2ccc(-c3ccccc3)cc2O[C@H]1CN(C)C(=O)CN(C)C the results were ARNT TACC3 PPI 8.7.
c1ccc2c(c1)CCCN2c1nc2ccccc2n2cnnc12 was read as aDG glyco up -0.2, ARNT TACC3 PPI 31.2, Cardio protect 53.8* and Glyco luc inh 1.2.
For C/C(=N\NC(=O)c1cccc(Br)c1)c1ccccn1 the results were aDG glyco up -0.6, ARNT TACC3 PPI 45.0*, Vif imaging 1.6, Cardio protect 29.3 and Glyco luc inh -17.4.
`CCN(CC(=O)Nc1c(F)cccc1F)C(=O)Cc1ccsc1` gave aDG glyco up -0.3, Vif imaging -1.7, Cardio protect 1.4 and Glyco luc inh -0.5.
